In PubChem BioAssay (EPA / NIEHS) one finds AC50 and outcome data, which are given here for 40 molecules.

Each structure is given as a SMILES string. Calls of active or inactive are those of the source. Rule for the calls: active = hit-call score of the fitted dose curve at least 0.9, where 1 is the maximum; inactive = score below 0.9.

The assay in a line: APR_HepG2_MicrotubuleCSK_72hr: Apredica 72-hour HepG2 Assay for Microtubule CSK Stabilty (AID 2282919). Conditions: HepG2 microtubule cytoskeleton, high-content imaging, actives raise or lower the signal. How it is done: APR_HepG2_72hr is a cell-based, multiplexed-readout assay that uses HepG2, a human liver cell line, with measurements taken at 72 hours after chemical dosing in a 384-well plate.APR_HepG2_MicrotubuleCSK_72hr is one of 10 assay component(s) measured or calculated from the APR_HepG2_72hr assay. It is designed to make measurements of protein conformation, a form of conformation reporter, as detected with fluorescence intensity signals by HCS Fluorescent Imaging technology.Data from the assay component APR_HepG2_MicrotubuleCSK_72hr was analyzed into 1 assay endpoint. This assay endpoint, APR_HepG2_MicrotubuleCSK_72hr, was analyzed with bidirectional fitting relative to DMSO as the negative control and baseline of activity. Using a type of conformation reporter, measures of protein for gain or loss-of-signal activity can be used to understand the signaling at the cellular-level. Furthermore, this assay endpoint can be referred to as a primary readout, because this assay has produced multiple assay endpoints where this one serves a signaling function. To generalize the intended target to other relatable targets, this assay endpoint is annotated to the cell morphology intended target family, where the subfamily is cell conformation.
Cells were treated with dimethyl sulfoxide (DMSO) as a solvent control at a final concentration of 0.5% v/v or with compounds in DMSO with a resulting final DMSO concentration of 0.5% v/v. Compound treatment was done at concentrations of 0.39, 0.78, 1.56, 3.12, 6.24, 12.5, 25, 50, 100, and 200 uM in duplicate on each plate. Cells were treated with compounds for 1, 24, or 72 hr. Carbonyl […] m-chloro-phenylhydrazone (CCCP) and taxol were used as positive controls for mitochondrial function and cytoskeletal stability, respectively; DMSO served as the negative control for this experiment. Cells were fixed by the direct addition of 50 uL formaldehyde in Hank's Balanced Salt Solution (HBSS) to a final concentration of 3.7%. After incubation in the fixation medium for 30 min at room temperature (293-298 K), cells were rinsed twice with HBSS and treated with cell permeabilization buffer (16 uL of 0.5% Triton X-100) for 10 min at room temperature (293-298 K) before labeling. For mitochondrial membrane potential and mitochondrial measurements, pre-fixed cells were incubated with 50 uL of MitoTracker Red CMXRos (Invitrogen) at a concentration of 250 nM for 30 min before fixation. In the remaining cases, post-fixed cells were labeled by incubation with a multiplexed mixture of primary antibodies in HBSS for 60 min at room temperature (293-298 K) to detect immunoreactivity of c-Jun (1:500), phospho-histone H3 (1:100), phospho-histone H2A.x (1:200), p53 (1:400), alpha-tubulin (1:200) and Hoechst 33342 (2 ug/mL). Cells were labeled for multiplexed imaging on two separate plates: a) Hoechst 33342, MitoTracker Red, phospho-histone H3, and alpha-tubulin, and b) Hoechst 33342, phospho-histone H2A.x, and c-Jun. A final rinse with HBSS (50 uL) was performed before analysis. The primary and secondary antibodies for the proteins were phospho-histone H3 (rabbit anti-phospho-histone H3 and FITC-donkey anti-rabbit IgG), phospho-histone H2A.x (mouse anti-phospho-histone H2A.x and FITC-donkey anti-mouse IgG), c-Jun (rabbit anti-phospho-c-Jun and Cy3-donkey anti-rabbit IgG), p53 (sheep anti-p53 and Cy5-donkey anti-sheep IgG), alpha-tubulin (mouse anti-alpha-tubulin and Cy5-donkey anti-mouse IgG). These antibodies are available as the CellCiphr HepG2 assay kit (Millipore).Digital images of each well were captured using a Cellomics ArrayScan VTI (Thermo Scientific Cellomics) (0.8 NA objective, 0.63x optical coupler, and XF-93 filter set) at 20x magnification. The images were acquired using the autofocus feature of the ArrayScan instrument, which entails the following steps. First, the camera focuses on channel 1 (Hoechst 33342), where nuclei are identified. Second, a Z offset of 1 um is used for capturing mitochondria (MitoTracker Red). […]
For the molecule `CC(C)(C)C(O)(CCc1ccc(Cl)cc1)Cn1cncn1` (stereo not given), the AC50 was 107 µM (active).

For the molecule `CN(C)c1ccc(C(=O)c2ccc(N(C)C)cc2)cc1`, the outcome was inactive.

Turning to `CCCSC(=O)N(CCC)CCC`, the result was inactive.

With `C=CCc1ccc2c(c1)OCO2`, the molecule was classed as inactive.

With `CN(C)C(=O)Nc1ccc(Cl)cc1`, the result was inactive.

Turning to `Cc1ccc(N)c(N)c1`, the molecule was classed as inactive.

As to `COC(=O)Nc1nc2ccccc2[nH]1`, the outcome was inactive.

Consider `CCN(CC)CCO`, for which the molecule was classed as inactive.

Consider `Clc1ccc(C(c2ccc(Cl)cc2)C(Cl)Cl)cc1`, for which the AC50 was 156 µM (active).

Take `Brc1ccc(Oc2ccccc2)cc1`: the molecule was called inactive.

For the molecule `CCN(CC)N=O`, the molecule was classed as inactive.

With `O=C1CCCO1`, the call was inactive.

Turning to `CCCCC(CC)COC(=O)c1ccc(C(=O)OCC(CC)CCCC)c(C(=O)OCC(CC)CCCC)c1` (stereo not given), the result was inactive.

Turning to `Nc1ccc(Cc2ccc(N)cc2)cc1`, the result was inactive.

For `CC(C)N(Cc1ccccc1)C(=O)C(C)(C)C`, the molecule was classed as inactive.

For the molecule `CC(C)(O)c1cnn2c(-c3ccc(F)c(-c4c(F)cccc4C#N)c3)cnc2n1`, the AC50 is 78.8 µM (active).

Turning to `CC(C)(OOC(C)(C)c1ccccc1)c1ccccc1`, the result was inactive.

Take `ClC1=C(Cl)C2(Cl)C3C(Cl)C=CC3C1(Cl)C2(Cl)Cl` (stereo not given): the concentration at half-maximal activity (AC50) is 88.5 µM (active).

On to `CCCCCCCCOC(=O)c1ccc(C(=O)OCCCCCCCC)c(C(=O)OCCCCCCCC)c1`, for which the molecule was classed as inactive.

On to `CCCCCCCCn1sccc1=O`, for which the molecule was called inactive.

Turning to `Clc1ccccc1Cl`, the molecule was called inactive.

Regarding `Nc1cc(Cl)cc(C(=O)O)c1Cl`, the outcome was inactive.

For `c1ccc(N=Nc2ccccc2)cc1`, the call was inactive.

Turning to `CO[C@@H]1[C@H](OC(=O)NC(=O)CCl)CC[C@]2(CO2)[C@H]1[C@@]1(C)O[C@@H]1CC=C(C)C`, the molecule was called inactive.

`O=C(Oc1ccc(Br)cc1)N1CCN2CCC1CC2`: the result was inactive.

As to `C1=Cc2cccc3cccc1c23`, the molecule was classed as inactive.

For the molecule `Nc1ccc(Oc2ccc(N)cc2)cc1`, the call was inactive.

`Cc1cc(N=Nc2ccccc2C)ccc1N`: the result was inactive.

Turning to `Cc1ccc(N)cc1`, the call was inactive.

For the molecule `CCC12COCN1COC2`, the molecule was classed as inactive.

For `O=C(N[C@H](c1ccccc1)[C@@H]1CN2CCC1CC2)c1c(Cl)ccc(C(F)(F)F)c1Cl`, the molecule was classed as inactive.

With `c1ccc2c(c1)oc1ccccc12`, the result was inactive.

On to `Clc1ccc(Cl)c(Cl)c1`, for which the outcome was inactive.

Turning to `c1ccc2c(c1)-c1cccc3cccc-2c13`, the call was inactive.

Consider `Oc1ccc2ccc3cccc4ccc1c2c34`, for which the AC50 is 85.4 µM (active).

As for `Cc1cccc(N)c1N`, the outcome was inactive.

`Cc1ccc([N+](=O)[O-])cc1`: the molecule was classed as inactive.

On to `O=C(Nc1ccccc1)c1ccccc1I`, for which the outcome was inactive.

As to `OCCOCCO`, the molecule was classed as inactive.

Take `ClCCOCCCl`: the result was inactive.
